# Only some compounds are listed: those with a hit (about 5.1% of all), similar ones and a draw of the others.
# PNC inhibitor – High Content Assay for Compounds that inhibit the Assembly of the Perinucleolar Compartment | actives 3.1% (n = 140,000) | activity change (PNC), negative = inhibition, % at 10 µM | PC3M PTB-GFP, PNC prevalence imaging, 16 h; hits give low values | AID 2417, 2010;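 active means readout at or below -70, meaning at least 70% loss of cells showing the perinucleolar compartment, a nuclear body marking cancer cells; inconclusive means readout between -30 and a set limit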
#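 PC3M cells stably expressing PTB-GFP, 750–1000 cells/well, treated 16 h at 37 °C with compound (23 nl of library stock), in duplicate. After paraformaldehyde fixation and Hoechst stain, imaged at 20x; PNC prevalence scored by image analysis.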
# Tau ThT inhib – qHTS for Inhibitors of Tau Fibril Formation, Thioflavin T Binding | Microtubule-associated protein tau (Homo sapiens), P10636 | recombinant tau K18 P301L, heparin-induced fibrillization, ThT fluorescence | Potency, µM (top dose mostly 57.4 µM), actives largely listed as inhibitors | actives 2.1% (n = 270,000) | AID 1460, 2008; further: nearly all actives have a fitted effect of over 55% in size
# Target sequence (P10636 561-689 P618L limits assumed): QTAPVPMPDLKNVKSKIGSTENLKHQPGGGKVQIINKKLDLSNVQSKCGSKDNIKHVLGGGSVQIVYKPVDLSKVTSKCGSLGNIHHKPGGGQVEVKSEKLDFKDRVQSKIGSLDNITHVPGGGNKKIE
#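 Using a mix of unlabeled (15 uM) and Alexa 594-labeled (0.24 uM) tau K18 P301L, heparin-triggered fibrillization over 6 hr at 37 C was scored by ThT fluorescence.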
# Tau fluor cs – Counterscreen qHTS for Inhibitors of Tau Fibril Formation, Fluorescence Polarization; tau K18 P301L (four-repeat tau fragment) Alexa594 fluorescence, heparin fibrillization; Potency, µM (top dose mostly 57.7 µM); actives 0.93% (n = 280,000); AID 1463, 2008; further: nearly all actives have a fitted effect of over 55% in size
#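 Human K18 P301L tau (15 uM unlabeled plus 0.24 uM Alexa 594-labeled, final) in 100 mM sodium acetate pH 7 was mixed with compound and 20 uM heparin and incubated 6 hr at 37 C.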
# Tau fibril FP – qHTS for Inhibitors of Tau Fibril Formation, Fluorescence Polarization | Microtubule-associated protein tau (Homo sapiens), P10636 | actives 0.39% (n = 280,000) | Potency, µM (doses to about 57.7 µM), most hits filed as inhibitors | K18 P301L tau heparin fibrillization, Alexa594 FP, 6 h; further: nearly all actives have a fitted effect of over 55% in size
#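 Steps: dispense K18 P301L tau (15 uM plus 0.24 uM Alexa 594 tracer, final) in pH 7 sodium acetate; add compound; add heparin (20 uM final); incubate 6 hr, 37 C; add ThT (30 uM final); after 1 hr ambient, read FP.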
# JMJD2E inh – qHTS Assay for Inhibitors of Human Jumonji Domain Containing 2E (JMJD2E). Lysine-specific demethylase 4E (Homo sapiens), B2RXH2. JMJD2E catalytic domain, FDH-coupled NADH fluorescence (FDH is formaldehyde dehydrogenase). Potency, µM (top dose mostly 57.1 µM), most hits filed as inhibitors. actives 1.6% (n = 230,000); active means well fitted inhibition curve with a large enough effect, not every such curve was filed as active; inconclusive means small, poorly fitted or top-dose-only effect, or another doubt; inactive means no such curve, though single readings can be large or run the other way; further: nearly all actives have a fitted effect of over 50% in size
# Target sequence (B2RXH2 1-337 limits assumed): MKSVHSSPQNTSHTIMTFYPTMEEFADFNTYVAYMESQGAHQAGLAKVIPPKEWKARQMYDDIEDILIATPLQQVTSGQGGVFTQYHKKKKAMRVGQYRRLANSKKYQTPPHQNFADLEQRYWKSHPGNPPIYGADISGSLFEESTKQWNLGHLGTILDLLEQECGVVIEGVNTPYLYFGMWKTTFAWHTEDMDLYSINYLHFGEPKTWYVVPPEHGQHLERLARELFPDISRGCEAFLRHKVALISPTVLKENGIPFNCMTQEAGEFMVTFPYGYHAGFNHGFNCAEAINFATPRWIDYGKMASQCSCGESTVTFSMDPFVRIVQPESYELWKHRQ
# NPSR antag – qHTS Assay for Antagonists of the Neuropeptide S Receptor: cAMP Signal Transduction; actives 1% (n = 220,000); Potency, µM (series often up to 38.3 µM), usual class: inhibitors; CHO-NPSR cells, cAMP TR-FRET, antagonist mode; Q6W5P4; AID 1461, 2008; further: nearly all actives have a fitted effect of over 50% in size
# A number is an active result; n = inactive; u = inconclusive; x = not tested or not shown; [ ] = dose if it differs, or a comment. Unless noted, the call rests on the fitted dose curve; in most records, active means well fitted curve in the direction sought with a large enough effect; inconclusive means small, poorly fitted or top-dose-only effect, or another doubt; inactive means no such curve, though single readings can be large; an effect the other way counts as inactive or inconclusive.
SMILES,PNC inhibitor,Tau ThT inhib,Tau fluor cs,Tau fibril FP,JMJD2E inh,NPSR antag
O=C(Nc1ccc(Oc2ccc3c(c2)C(=O)N(c2ccc(O)cc2)C3=O)cc1)c1cccs1,n,n,n,14µM,n,n
C/C(=N\NC(=O)c1ccc(O)cc1)c1ccc(N2CCOCC2)cc1,x,u,n,n,n,n
CN1CCN(CCC(=O)N/N=C/c2cc([N+](=O)[O-])ccc2O)CC1,n,u,n,n,0.89µM,n
C=CCn1c(C)cc(C2=NNC(=Nc3ccc(C)cc3)SC2)c1C,x,u,n,n,n,n
O=c1c2c(nc3nc(Cc4ccccc4)[nH]n13)CCC2,-89.8,n,n,n,n,n
O=C1c2ccccc2NC2(CCCC2)N1O,-107.7,n,n,n,u,n
Cc1ccc(NC(=O)CCC(=O)N/N=C/c2cc([N+](=O)[O-])ccc2O)cc1,u,u,n,n,u,n
COc1ccc(CC(=O)NCc2ccc3c(c2)cc(C)n3C)cc1,x,n,n,n,n,n
CCOC(=O)c1sc(N2N=C(C)/C(=C\c3ccc(OCC(=O)OC)cc3)C2=O)nc1C,n,u,n,n,22µM,n
CCOc1ccc(-c2cn3c(n2)sc2cc(C(=O)NCCC4=CCCCC4)ccc23)cc1,x,n,n,n,x,x
CCN(CC)c1ccc(C=C2C(=O)OC(c3ccccc3)OC2=O)cc1 (centres undefined),x,n,n,n,n,n
Cc1[nH]c2ccccc2c1SCCNC(=O)c1ccccc1F,x,u,25µM[quencher],n,x,x
COc1ccccc1C(=O)Nc1nnc(SCc2cc(=O)c3ccccc3[nH]2)s1,x,n,n,n,x,x
Cc1ccc(-c2csc(-c3cc4c([nH]c3=O)CC(c3ccccc3)CC4=O)n2)cc1 (centres undefined),x,u,n,n,x,x
O=C(CCCN1C(=O)/C(=C/c2cccs2)SC1=S)Nc1ccc(O)c(C(=O)O)c1,x,8.9µM,u,n,n,n
COc1ccc(C2Nc3ccc4ccccc4c3-c3c2c(=O)oc2ccccc32)cc1 (centres undefined),u,n,u,u,3.2µM,7.9µM
CC(C)C(=O)N(c1cc2sc(=O)oc2c2ccccc12)S(=O)(=O)c1cccs1,n,16µM,u,u,10µM,u
CC1=C(C(=O)Nc2ccc(F)cc2F)C2(CCCCCC2)OC1=O,x,n,n,n,x,x
CC(CNC(=S)Nc1cc(F)cc(F)c1)CSc1ccc(Cl)cc1 (centres undefined),x,n,u,28.2µM,n,u
COc1cc(OC)c(C2CC(=O)N3CN(c4ccccc4)CSC3=C2C#N)cc1OC (centres undefined),n,28µM,n,35µM,u,n
COc1ccc(C(CC(=O)Nc2cc(Cl)c(OC)cc2OC)N2Cc3ccccc3C2=O)cc1 (centres undefined),x,n,u,u,x,x
CCN(CC)S(=O)(=O)c1ccc(C(=O)NCCSc2c(-c3ccccc3)[nH]c3ccccc23)cc1,x,n,4.5µM[quencher],n,x,x
CCOC(=O)C1=C(CN2CCN(c3cc(C)ccc3C)CC2)NC(=O)NC1c1ccccc1 (centres undefined),x,n,n,n,x,x
CCSC1=N/C(=C\c2ccc(-c3ccccc3[N+](=O)[O-])o2)C(=O)S1,n,5.01µM,u,u,u,n
CN1C(CC(=O)c2ccccc2)CCCC1CC(O)c1ccccc1 (centres undefined),-110,n,n,n,n,n
CC(/C=C1\SC(=S)N(CC(=O)O)C1=O)=C\c1ccccc1,x,7.9µM,n,n,n,n[7.67 µM]
CC(=O)N(\C=C/C=C/C=C1\Sc2ccccc2C1=O)c1ccccc1,x,6.3µM,u,u,14µM,n
COCCNC(=O)CSc1nnc2c(Cl)cc(Cl)cn12,n,12.6µM,n,25.1µM,n,n
CCCN(CCC)C(=O)c1c[nH]c2ccc(S(=O)(=O)N(C)c3ccc(OCC)cc3)cc2c1=O,x,n,n,n,x,x
Cc1nnc(NC(=O)c2sc3nc(-c4cccs4)cc(C(F)(F)F)c3c2N)s1,n,12.6µM,n,n,u,n
